In PubChem BioAssay AID1952 (The Scripps Research Institute Molecular Screening Center, 2009) one finds inhibition data, which are given here for 91 molecules.

The campaign covered roughly 2,400 compounds. About 1,200 (50%) were called active. No stated cut-off is given here; in the data, active means inhibition above about 24%; inactive means the rest. The set was probably picked from earlier hits. A selection follows.

For the assay, the target named is Neuropeptides B/W receptor type 1 (Homo sapiens) (UniProt P48145). As to the kind of experiment: blockers of human NPBW1 receptor – cell-based, fluorescence, single concentration, confirmation (AID 1952).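 Further: stimulated with the GPR7 agonist NPW; 0% = agonist plus vehicle and 100% = vehicle alone without agonist.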 The note with it: GPR7-expressing cells, calcium fluorescence antagonist mode; at 4.4 µM; hits give high values.
Neuropeptides B/W receptor type 1 (Homo sapiens), sequence (P48145 whole entry, looked up): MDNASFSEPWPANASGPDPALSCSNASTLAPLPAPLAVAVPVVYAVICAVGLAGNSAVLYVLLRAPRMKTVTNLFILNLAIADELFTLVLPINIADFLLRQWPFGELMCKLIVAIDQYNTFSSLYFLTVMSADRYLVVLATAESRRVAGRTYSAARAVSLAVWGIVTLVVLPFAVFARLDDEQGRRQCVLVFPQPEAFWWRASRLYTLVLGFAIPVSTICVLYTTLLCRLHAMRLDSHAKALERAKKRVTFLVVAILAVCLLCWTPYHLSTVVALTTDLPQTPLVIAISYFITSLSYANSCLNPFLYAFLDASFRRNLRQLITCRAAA
As usually defined, the inhibition is the drop in the measured response relative to a control, in per cent. In the case of `CCc1ccc(N(C(=O)c2csnn2)C(C(=O)NC2CCCCC2)c2ccncc2)cc1` (stereo unspecified), the inhibition was 34.2% (active).

For the molecule `Nc1nnc(SCC(=O)Nc2ccc3nc(SCC(=O)Nc4ccccc4)sc3c2)s1`, the inhibition was 59.8% (active).

`CN(C)CCCN(C(=O)c1ccc(S(=O)(=O)N2CCCCCC2)cc1)c1nc2ccc(Br)cc2s1`: the inhibition is 70.5% (active).

Take `CS(=O)(=O)N(Cc1ccc(Cl)cc1)c1ccc(C(=O)NCCSCc2ccco2)cc1`: the inhibition was 32.3% (active).

Regarding `COc1cc(OC)c(-n2cc(-c3ccc(Cl)cc3)[nH]c2=O)cc1Cl`, the inhibition is 60.4% (active).

For the molecule `CCOc1ccc(C(=O)NC(=S)Nc2ccc(N3CCOCC3)c(Cl)c2)cc1[N+](=O)[O-]`, the inhibition was -6.59% (inactive).

Consider `CCSc1nsc(NC(=O)Nc2cccc(C(C)=O)c2)n1`, for which the inhibition is 43.7% (active).

For the molecule `O=C(NCCCN1CCOCC1)c1ccc2c(c1)N(Cc1cccc(F)c1)C(=O)c1ccccc1S2`, the inhibition was 24.3% (active).

On to `COc1ccc(C2Nc3ccccc3C(=O)N2Cc2ccccc2)cc1Cn1nnc2ccccc21` (stereo unspecified), for which the inhibition is 31.7% (active).

For the molecule `COc1ccccc1Oc1ccc(S(=O)(=O)Nc2cccnc2)cc1`, the inhibition is 16.8% (inactive).

As to `Cc1ccccc1CN1C[C@@H]2C[C@@H](c3cn(C)nc3-c3ccccc3)N3CCC[C@@]23C1=O`, the inhibition is 21.9% (inactive).

Take `N#CC1=C(SCc2ccc(C#N)cc2)N=C(N)C(c2nc(-c3ccccc3)cs2)C12CCCCC2` (stereo unspecified): the inhibition was 44.2% (active).

Regarding `CCOc1ncccc1C(=O)NCCc1ccc(OC)cc1`, the inhibition was 15% (inactive).

Consider `Fc1ccc(-c2ccc(-c3nn4c(-c5ccco5)nnc4s3)o2)cc1`, for which the inhibition is 8.54% (inactive).

As for `CC1(C)CC(CNCCC(c2ccc(F)cc2)c2ccco2)CCO1` (stereo unspecified), the inhibition was 12.5% (inactive).

For `CN(C)S(=O)(=O)N1CCC(Oc2cccc(C(=O)NCCCC3CCCC3)c2)CC1`, the inhibition is 40.1% (active).

In the case of `COc1cc(OC)cc(C(=O)N[C@H](C(=O)OCC(=O)NC(C)c2ccccc2)C(C)C)c1` (stereo partly specified), the inhibition was 79.4% (active).

Turning to `Clc1ccc(-c2cc(C3CCNCC3)[nH]n2)c(Cl)c1`, the inhibition was 34.3% (active).

On to `O=C(CCc1ccccc1)Nc1ccc(NC(=O)C2CC2)nc1`, for which the inhibition was 17.6% (inactive).

As for `CCC(C)c1ccccc1NC(=O)CN(C)CC(=O)Nc1ccccc1SC` (stereo unspecified), the inhibition was 19.5% (inactive).

On to `Cc1cc(Cl)ccc1OCCCC(=O)Nc1cccc(-n2cnnn2)c1`, for which the inhibition was 27.4% (active).

`COc1ccc(CS(=O)/C(Cl)=C(/Cl)C(=O)Nc2ccc(OC)nc2)cc1` (stereo unspecified): the inhibition is 63.6% (active).

In the case of `Cc1cc2c(cc1C)N(Cc1ccccc1)C1=NCCCN12`, the inhibition was 20.8% (inactive).

Consider `O=C(COc1ccc(S(=O)(=O)Nc2cccc(C(F)(F)F)c2)cc1)N1CCOCC1`, for which the inhibition was 19.6% (inactive).

As to `CCN(CC)CCOCCOc1ccc(Cl)c2ccccc12`, the inhibition is 20.8% (inactive).

On to `O=C(Nc1nc(-c2ccc3c(c2)OCO3)cs1)c1ccncc1`, for which the inhibition is 55.1% (active).

For the molecule `Cc1c(CCO)c(=O)n(-c2ccccc2)n1S(=O)(=O)c1ccc(F)cc1`, the inhibition was -9.84% (inactive).

Regarding `COCCN(Cc1cc2cc3c(cc2nc1Cl)OCO3)C(=O)c1cccc(C)c1`, the inhibition was -7.71% (inactive).

As to `Cc1ccc(S(=O)(=O)n2cnc3ccccc32)c(C)c1`, the inhibition is -4.27% (inactive).

Turning to `CS(=O)(=O)Nc1cccc(C2=NN(S(=O)(=O)c3ccccc3)C(c3cccs3)C2)c1` (stereo unspecified), the inhibition was 22.3% (inactive).

As for `CCCOc1ccccc1C1CC(=O)Nc2cc3c(cc21)OCO3` (stereo unspecified), the inhibition was 24.6% (active).

Take `COc1cccc(CNCCc2c[nH]c3ccccc23)c1OCc1ccccc1F`: the inhibition was 61.5% (active).

For the molecule `CCN1/C(=C\c2ccc3ccccc3[n+]2CC)Sc2cc(C)ccc21`, the inhibition was 49.3% (active).

As for `CCN(CC)Cc1c(C(=O)OC)nnn1-c1nonc1N`, the inhibition is -1.39% (inactive).

Consider `COc1ccccc1N1CCN(c2ncnc3sc(C)c(-c4ccccc4)c23)CC1`, for which the inhibition was 37.2% (active).

Consider `COc1ccc(C(CCNCc2ccccc2F)c2ccc(F)cc2)cc1` (stereo unspecified), for which the inhibition was 47.2% (active).

For the molecule `Cc1ccc(NC(=S)N(CCCN2CCC(C)CC2)Cc2ccco2)cc1`, the inhibition was 0.61% (inactive).

Take `S=C(NCCc1ccccc1)Nc1ccccc1`: the inhibition is 1.82% (inactive).

Consider `O=C(Nc1ccccc1F)c1ccc2c(c1)OCO2`, for which the inhibition was -16.6% (inactive).

Regarding `Cc1ccc(NC2=C(Cl)C(=O)OC2OC(=O)c2ccccc2C)cc1` (stereo unspecified), the inhibition is 4.37% (inactive).

As to `CC(C(=O)N1CCN(c2ccccc2F)CC1)c1ccc([N+](=O)[O-])cc1` (stereo unspecified), the inhibition is 42.2% (active).

Consider `N=c1c2c(-c3ccccc3)c(-c3ccccc3)n(Cc3ccccc3)c2ncn1CCCO`, for which the inhibition is 26.6% (active).

`CC(=O)N1CCCc2cc(S(=O)(=O)N3CCCC(C(=O)N4CCN(c5cccc(Cl)c5)CC4)C3)ccc21` (stereo unspecified): the inhibition is 69.6% (active).

For `CCN1CCN(c2ccc([N+](=O)[O-])cc2C(=O)c2ccc(Cl)cc2)CC1`, the inhibition is 39.6% (active).

As for `CCOc1ccc(Cn2nnc(C(=O)NCc3ccccc3)c2N)cc1`, the inhibition is 52.4% (active).

As to `COc1ccccc1CNC(=O)COc1ccc(C)nc1[N+](=O)[O-]`, the inhibition is 2.95% (inactive).

Take `O=C(NCCCN1CCN(c2ccc(F)cc2)CC1)Nc1ccc([N+](=O)[O-])cc1`: the inhibition was 41.9% (active).

For the molecule `CCc1c(C)nc2c(-c3ccccc3)c(C)nn2c1Nc1ccc(NC(C)=O)cc1`, the inhibition is 4.93% (inactive).

With `CCC(C(=O)Nc1ccc(C(C)C)cc1)c1ccccc1` (stereo unspecified), the inhibition was 94.1% (active).

Turning to `COc1cc(NC(=O)CN2C(=O)NC(C)(c3ccc(OC(F)F)cc3)C2=O)cc(OC)c1OC` (stereo unspecified), the inhibition was 23.2% (inactive).

For `Cc1ccccc1CN1C(=O)c2ccccc2Sc2ccc(C(=O)NCCCN3CCOCC3)cc21`, the inhibition was 42.4% (active).

With `C=CCSc1nsc(NC(=O)Nc2cccc(C(C)=O)c2)n1`, the inhibition is 47.2% (active).

Consider `Cc1cccc(CS(=O)(=O)c2ncc(Cl)c(C(=O)Nc3ccc(F)cc3)n2)c1`, for which the inhibition is 51.2% (active).

As to `O=C(CSCc1ccc([N+](=O)[O-])cc1)NCCSCc1ccccc1`, the inhibition is 35.4% (active).

For the molecule `COc1ccccc1N(C(=O)Cn1nnc2ccccc21)C(C(=O)NCc1ccco1)c1ccc(C)o1` (stereo unspecified), the inhibition is 22.8% (inactive).

Consider `OC(CNCC1CCCO1)Cn1c2ccc(Br)cc2c2cc(Br)ccc21` (stereo unspecified), for which the inhibition was 78.3% (active).

With `COc1ccc(N=C2SC(C(=O)Nc3ccc(F)cc3)CC(=O)N2C)cc1` (stereo unspecified), the inhibition is 4.38% (inactive).

For the molecule `COc1ccc(NC(=O)C2CCC(CNS(=O)(=O)c3csc(C(N)=O)c3)CC2)cc1OC` (stereo unspecified), the inhibition was -15.3% (inactive).

As to `COc1ccc([N+](=O)[O-])cc1N(CC(O)CN(CC(C)C)CC(C)C)S(=O)(=O)c1ccc(C)cc1` (stereo unspecified), the inhibition is 31.9% (active).

As to `Cc1ccccc1NC(=S)NC(=O)Cc1ccc(Cl)cc1`, the inhibition is 70.5% (active).

On to `COc1ccc(C)cc1NC(=O)NCCCCc1ccccc1`, for which the inhibition is 4.53% (inactive).

`Cc1ccc2nc(C)c3c(c2c1)N(c1ccccc1)CC3`: the inhibition is 37.9% (active).

With `COCCCNC(=S)N1CCN(c2nc(-c3cccc(OC)c3)cs2)CC1`, the inhibition is 19% (inactive).

Take `O=C(Cc1ccc(Cl)cc1)NC(=S)Nc1ccccc1O`: the inhibition is 84.5% (active).

Take `O=C(NCCNc1ccc([N+](=O)[O-])cc1Cl)c1ccccc1F`: the inhibition is 18.8% (inactive).

In the case of `Cc1cccc(NC(=O)c2cccc(C(=O)Nc3cccc(C)c3C)n2)c1C`, the inhibition was 37.8% (active).

Turning to `COc1ccc(OC)c(C(c2nnnn2C(C)(C)C)N2CCc3ccccc3C2)c1` (stereo unspecified), the inhibition was 5.35% (inactive).

With `O=C(NC(=O)c1ccccc1)Nc1ccccc1O`, the inhibition was 12.2% (inactive).

Consider `CC(C)(C)NCc1cc(Br)ccc1OC1CCCC1`, for which the inhibition is 23.2% (inactive).

Turning to `O=C(CC(=O)Nc1ccc(Cl)c(Cl)c1)N/N=C/c1ccc(O)cc1`, the inhibition was 10.9% (inactive).

For `CC(C)(C)CC(C)(C)NCC(O)COCCOc1ccc(Br)cc1` (stereo unspecified), the inhibition is 47.2% (active).

In the case of `O=S(=O)(c1ccc(OCC(O)CN2CCN(c3ccccc3Cl)CC2)cc1)N1CCOCC1` (stereo unspecified), the inhibition is 11.4% (inactive).

In the case of `O=C(CN1C(=O)/C(=C/c2ccccc2F)Sc2ccccc21)NCc1cccnc1`, the inhibition was -18% (inactive).

Consider `CC(C)OCCCNc1ncnc2c1[nH]c1ccc(F)cc12`, for which the inhibition was 39.2% (active).

`Cc1ccc(C(=O)C[n+]2cc(-c3ccccc3)n3c2CCCCC3)cc1`: the inhibition is 27.9% (active).

Turning to `C=CCC1(CC=C)CCCN1C(=O)c1cc(COc2ccc(-n3cncn3)cc2)on1`, the inhibition was 29.2% (active).

Regarding `Cc1cc(OC(C)C(=O)NC2CC(C)(C)NC(C)(C)C2)c2c(C)cc(=O)oc2c1` (stereo unspecified), the inhibition was -2.7% (inactive).

Turning to `CN(c1ccccc1)S(=O)(=O)c1ccc(C(=O)NCCc2ccccc2)cc1`, the inhibition is 24.1% (active).

Regarding `CCc1ccc(OCC2c3cc(OC)c(OC)cc3CCN2C(C)=O)cc1` (stereo unspecified), the inhibition is 30% (active).

For `O=C(COc1ccccc1)NCc1ccc2c(c1)OCO2`, the inhibition is 14.3% (inactive).

In the case of `O=C(CN1CCN(C(=S)NC2CCCC2)CC1)Nc1ccc(Oc2ccccc2)cc1`, the inhibition is 28.6% (active).

As to `CN(C)CCCN(C(=O)c1ccc(S(=O)(=O)N2CCCc3ccccc32)cc1)c1nc2ccc(F)cc2s1`, the inhibition was 73% (active).

Turning to `c1ccc(C2CNCc3c2ccc2ccccc32)cc1` (stereo unspecified), the inhibition was 89.5% (active).

For the molecule `CC(=O)Nc1ccc(S(=O)(=O)N(C)CC(=O)NCCC2=CCCCC2)cc1`, the inhibition is -0.53% (inactive).

`Cn1c(=O)c([N+](=O)[O-])c(Oc2ccccc2)c2ccccc21`: the inhibition is 17.2% (inactive).

As for `CCN1CCN(c2c(Cl)cccc2NC(=O)c2ccc(Br)o2)CC1`, the inhibition is 21% (inactive).

With `Cc1cc(OCc2ccc(C(=O)Nc3ccc(C(=O)O)cc3)o2)ccc1Cl`, the inhibition is 44.9% (active).

As to `Cc1ccc2[nH]cc(CCNC(=O)c3ccc([N+](=O)[O-])cc3)c2c1`, the inhibition was 40.7% (active).

As for `C=CCNC(=O)COC(=O)c1ccccc1C(=O)N(C)C1CCCCC1`, the inhibition was -3.62% (inactive).

Take `COc1ccc(C(=O)CSc2nnc(COc3ccccc3)n2Cc2ccco2)cc1`: the inhibition is 19% (inactive).

`O=C(CCCN1CCc2[nH]c3ccc(F)cc3c2C1)c1ccc(F)cc1`: the inhibition is 18.6% (inactive).
